Our source for the Potency values is ChEMBL document CHEMBL1201862, “PubChem BioAssay data set” (2004).

About 2,100 (0.53%) of roughly 400,000 compounds were called active. Roughly 14% stayed inconclusive and do not appear here. The rule behind the calls is not given here. This excerpt belongs to a sample that is enriched for actives.

In the assay the target is Ataxin-2 (Homo sapiens) (UniProt Q99700). The experiment in a line: qHTS for Inhibitors of ATXN expression. The format is functional.
Ataxin-2 (Homo sapiens), sequence (Q99700 whole entry): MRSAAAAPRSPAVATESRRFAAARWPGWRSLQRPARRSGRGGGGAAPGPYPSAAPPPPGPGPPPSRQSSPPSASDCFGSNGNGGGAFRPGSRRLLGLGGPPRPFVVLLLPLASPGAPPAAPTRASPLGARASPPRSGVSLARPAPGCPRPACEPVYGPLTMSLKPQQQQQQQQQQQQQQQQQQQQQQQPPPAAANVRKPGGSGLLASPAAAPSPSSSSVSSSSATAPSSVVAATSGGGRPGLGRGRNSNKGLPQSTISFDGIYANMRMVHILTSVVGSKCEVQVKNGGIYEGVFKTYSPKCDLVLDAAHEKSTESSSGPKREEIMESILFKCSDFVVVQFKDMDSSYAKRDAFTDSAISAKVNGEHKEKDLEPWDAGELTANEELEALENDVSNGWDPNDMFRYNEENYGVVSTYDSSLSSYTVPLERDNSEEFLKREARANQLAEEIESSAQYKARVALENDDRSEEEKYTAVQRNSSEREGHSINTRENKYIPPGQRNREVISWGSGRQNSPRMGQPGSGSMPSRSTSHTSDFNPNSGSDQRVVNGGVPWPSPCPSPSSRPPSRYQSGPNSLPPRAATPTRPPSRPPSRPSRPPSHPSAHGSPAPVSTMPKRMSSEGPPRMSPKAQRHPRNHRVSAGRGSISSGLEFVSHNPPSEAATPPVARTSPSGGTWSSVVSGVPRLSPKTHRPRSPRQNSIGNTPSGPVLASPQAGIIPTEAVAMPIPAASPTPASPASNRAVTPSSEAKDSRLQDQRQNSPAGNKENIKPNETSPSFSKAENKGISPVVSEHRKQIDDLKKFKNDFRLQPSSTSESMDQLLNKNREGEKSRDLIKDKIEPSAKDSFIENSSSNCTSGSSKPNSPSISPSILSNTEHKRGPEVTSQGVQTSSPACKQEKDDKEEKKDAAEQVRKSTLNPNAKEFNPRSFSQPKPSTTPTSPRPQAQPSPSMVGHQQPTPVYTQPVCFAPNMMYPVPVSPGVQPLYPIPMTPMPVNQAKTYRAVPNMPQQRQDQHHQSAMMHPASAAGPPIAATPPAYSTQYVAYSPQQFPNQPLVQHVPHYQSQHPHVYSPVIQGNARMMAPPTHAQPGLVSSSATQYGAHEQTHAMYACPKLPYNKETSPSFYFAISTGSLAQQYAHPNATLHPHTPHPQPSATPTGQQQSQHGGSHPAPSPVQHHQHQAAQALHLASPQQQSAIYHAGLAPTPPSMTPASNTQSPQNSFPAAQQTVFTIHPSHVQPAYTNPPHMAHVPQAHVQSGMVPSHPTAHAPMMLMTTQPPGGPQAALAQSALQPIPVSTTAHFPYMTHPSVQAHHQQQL
Turning to `COc1ccccc1CN1CCc2c([nH]c3ccccc23)C1`, the Potency entry is “inactive”.
The entry for `O=C(c1ccc(F)cc1)C1CCN(Cc2ccccc2)CC1` is “inactive”; for `Cc1ccc(S(=O)(=O)N2CCN(C(=O)CN3C(=O)c4ccc([N+](=O)[O-])cc4C3=O)CC2)cc1C` it is “inactive”; for `COc1ccc(NC(=O)C2=CN3CCS(=O)(=O)N=C3C=C2)c(OC)c1` it is “inactive”.
Under `O=C(COC(=O)c1cncc(Br)c1)NCc1cccs1` stands “inactive”; under `CC(C)(C)N1C(=O)c2ccc(C(=O)Nc3cc(C(=O)O)cc(C(=O)O)c3)cc2C1=O`, “inactive”.
For `CCN(CC)S(=O)(=O)c1ccc2c(c1)N(CC(=O)NCCCN1CCN(c3cc(Cl)ccc3C)CC1)C(=O)CO2`, the Potency is 31.6 µM (active).
The entry for `Cc1ccc2c(c1)c(=O)c1ccccc1n2CCCC(=O)Nc1ccc(C)c(F)c1` is “inactive”; for `COC(=O)c1cc(S(=O)(=O)NCC2CCN(Cc3cc(C)ccc3C)CC2)cn1C` it is “inactive”.
As for `Cc1c(CCOC(=O)C2C3CC4CC(C3)CC2C4)sc[n+]1CC(=O)c1ccc(Br)cc1` (centres undefined), the Potency is 20 µM (active).
Under `O=C(COC(=O)C1=Cc2ccccc2OC1)NCc1ccco1` stands “inactive”.
Under `O=C1CC2C(=O)NCCN2C(NC(=O)c2ccc(Cl)cc2)=N1` (centres undefined) stands “inactive”; under `O=C(OCn1ncc(Cl)c(Cl)c1=O)c1ccccc1Cl`, 15.8 µM (active); under `COc1cc2ccc(=O)oc2c(O)c1OCC=C(C)C`, “inactive”.
The figure for `CC(C)Oc1ccc(C(CCN)C2CCCCC2)cc1` (centres undefined) is 25.1 µM (active); for `CC1Cc2ccccc2N1C(=O)COC(=O)c1ccc(N(C)C)cc1` (centres undefined) it is “inactive”; for `COC(=O)C(N)Cc1ccc(OC)c([N+](=O)[O-])c1` (centres undefined) it is “inactive”.
Consider `COc1ccc(-c2ccc3c(N)c(C(=O)NC(C)C)sc3n2)cc1OC`, for which the Potency result is “inactive”.
`COc1ccc(OC)c(Nc2nc(-c3ccccc3O)nc3ccccc23)c1`: the Potency entry was “inactive”.
As for `CCCn1c(N)c(C(=O)CSc2nncs2)c(=O)[nH]c1=O`, the Potency entry is “inactive”.
Consider `Cc1cc(N(CCO)CCO)ccc1C(c1ccc(N(CCO)CCO)cc1C)c1ccccc1Cl`, for which the Potency was 39.8 µM (active).
The figure for `O=C(c1ccc(Cl)cc1)C(CN1CCCCC1)c1ccccc1` (centres undefined) is 31.6 µM (active); for `COCC(C)n1c(SCc2cc(=O)n3cc(C)ccc3n2)nc2ccccc2c1=O` (centres undefined) it is “inactive”.
`O=c1c(Cl)c(Cl)cnn1Cc1nnc(-c2ccccc2Br)o1`: the Potency was 39.8 µM (active).
On to `Cc1cccn2c(=O)c3cc(C#N)/c(=N\C(=O)c4cccnc4)n(CC4CCCO4)c3nc12` (centres undefined), for which the Potency entry was “inactive”.
Under `Cc1sc(N)c(C(=O)c2ccccc2)c1C` stands “inactive”.
Turning to `COc1ccccc1N(CC(=O)NC1CCCC1)C(=O)CCC(=O)Nc1ccccn1`, the Potency result is “inactive”.
The entry for `Cc1cc(C)c2c(CC(=O)O)c(C)[nH]c2c1` is “inactive”.
The entry for `COCC(C)NC(=O)c1cnn2c(C(F)F)cc(-c3ccccc3)nc12` (centres undefined) is “inactive”.
Under `COc1cccc(-c2cc(C(=O)N/N=C/c3cccc(OC)c3OC)c3ccccc3n2)c1` stands “inactive”; under `Nc1nc(N)c2nc(-c3ccccc3)c(N)nc2n1`, “inactive”; under `Cc1ccc2cccc(NS(=O)(=O)c3ccccc3)c2n1`, “inactive”.
For the compound `CC(C)C[C@H]1CNC(=S)N1C[C@H]1CCCN1C[C@H](CC(C)C)N1C[C@H](Cc2ccc(O)cc2)N(CC2CCCCC2)C1=S`, the Potency is 35.5 µM (active).
The figure for `O=C1C=CC(=O)N1CCCCCCN1C(=O)C=CC1=O` is 25.1 µM (active).
The entry for `Brc1ccc(-c2nnc3sc(CNCc4ccc5c(c4)OCO5)cn23)cc1` is “inactive”; for `COc1ccc(-c2cc(C(F)(F)F)n3ncc(C(=O)N4CCCCC4c4cccnc4)c3n2)cc1` (centres undefined) it is “inactive”; for `CCC(C)Sc1ccc(-c2nc3cnccn3c2NC2CCCCC2)cc1` (centres undefined) it is “inactive”.
As for `COc1ccccc1N1CCN(C(=O)Cn2ncc3c2-c2cc(C)ccc2OC3)CC1`, the Potency is 22.4 µM (active).
`COc1ccccc1NC(=O)Nc1nnc(Cc2ccc(F)cc2)s1`: the Potency entry was “inactive”.
The entry for `CC/N=c1\scc(C)n1/N=C/c1cc(Br)c(O)c(OC)c1` is “inactive”; for `O=C(CSc1ccc(-c2cccs2)nn1)Nc1ccccc1F` it is “inactive”; for `CCc1nc(N2CCN(C(=O)CCl)CC2)c2c3c(sc2n1)CC(C)CC3` (centres undefined) it is 35.5 µM (active).
For the compound `CCc1nnc(NC(=O)c2sc3nc4c(cc3c2N)CCCCCC4)s1`, the Potency result is “inactive”.
The entry for `CCn1c(=N)c(C(=O)NCc2cccnc2)cc2c(=O)n3cc(C)ccc3nc21` is “inactive”; for `CC1(C)Cc2c(sc3nc(SCC(=O)O)nc(N)c23)CO1` it is “inactive”.
Under `O=C(/C=C/c1cccc([N+](=O)[O-])c1)n1cnc2ccccc21` stands 20 µM (active).
The entry for `COCCN=C(S)NCCCNc1nc2cc3c(cc2cc1C#N)OCO3` is “inactive”; for `COc1cccc(CNC(=O)CCCc2nnc3n(C)c(=O)c4sccc4n23)c1` it is “inactive”.
For the compound `CCCc1ccc(C2Sc3ccccc3NC3=C2C(=O)c2ccccc23)cc1` (centres undefined), the Potency was 31.6 µM (active).
Under `COc1ccc2nc(N3CCC(C)CC3)c(C#N)cc2c1` stands “inactive”; under `Cn1nc(C(=O)Nc2ccc(Br)cc2)cc1C(=O)Nc1ccc(Br)cc1`, “inactive”.
Under `CSC(SC)=C(C#N)C(=O)c1ccccc1` stands 39.8 µM (active); under `C/C(=N/NC(=O)c1sc(NS(=O)(=O)c2ccccc2)nc1C)c1sc(N)nc1C`, “inactive”.
The entry for `CC(=O)N1CCN(S(=O)(=O)c2ccc(F)c(Cl)c2)CC1` is “inactive”.
On to `CCNC(=O)c1cc2c(=O)n3cccc(C)c3nc2n(Cc2ccc(C)cc2)c1=N`, for which the Potency entry was “inactive”.
Under `CN(C)c1ccnc2sc(C(=O)c3ccc(Br)cc3)c(N)c12` stands “inactive”; under `CCOc1ccc(NC(=O)COC(=O)CNC(=O)c2ccc(-c3ccccc3)cc2)cc1`, “inactive”; under `Cc1ccc(NC(=O)C2CCN(C(=O)c3ccco3)CC2)cc1`, “inactive”.
Under `COc1ccccc1CNc1ccc(Br)cn1` stands “inactive”; under `Cc1ccc2nc3c(cc(C(=O)NC4CCS(=O)(=O)C4)n3Cc3ccccc3)c(=O)n2c1` (centres undefined), “inactive”; under `C=CC[C@@H](CC(=O)N(CCO)Cc1ccccc1)C(=O)N[C@H](COC(=O)[C@@H](CC=C)CC(=O)OC(C)(C)C)Cc1c[nH]c2ccccc12`, 35.5 µM (active).
The entry for `O=C(O)Cc1sc(Nc2ccccc2)nc1-c1ccccc1` is “inactive”.
As for `COc1cccc(N/C(SC)=C(/C#N)C(=O)NCc2cccs2)c1`, the Potency result is “inactive”.
With `O=C(Nc1ccc(Cl)cc1)/C(=C/c1cccc(O)c1)c1nc2ccccc2s1`, the Potency was 12.6 µM (active).
Under `Cc1ccc(C)c(NC(=O)CCNS(=O)(=O)c2ccc3nc(O)oc3c2)c1` stands “inactive”; under `Nc1c(C(=O)Nc2ccccc2F)sc2nc(Cc3ccccc3)cc(C(F)(F)F)c12`, “inactive”.
Under `CCOc1ccc(Nc2nc3c(C)cccc3cc2C#N)cc1` stands “inactive”; under `CN(C)CCNc1nc2sc3c(c2c(=O)n1CCc1ccccc1)CCCCC3`, 22.4 µM (active); under `COc1ccc(CCNC(=O)CN(c2ccccc2)S(C)(=O)=O)cc1`, “inactive”.
On to `COC(=O)c1ccc(S(=O)(=O)NCc2ccco2)o1`, for which the Potency result was “inactive”.
The entry for `Cc1ccc2oc3c(c(=O)c2c1)C(c1ccc(O)cc1)N(CCCN(C)C)C3=O` (centres undefined) is “inactive”; for `O/C(=C\c1nc2ccccc2nc1O)c1cccs1` it is “inactive”.
Under `Cc1ccc(-c2ccc(CN3C(CC(C)C)C(=O)N(Cc4cn(CCC5OCCCO5)nn4)CCS3(=O)=O)cc2)cc1` (centres undefined) stands 20 µM (active); under `CC(=O)Nc1ccc2c3c(cccc13)C(=O)N(c1ccccc1)C2=O`, “inactive”; under `CC(C)(C)N(CC#CCC(O)(c1ccccc1)c1ccccc1)CCO`, “inactive”.
Under `O=C1OC(c2ccc3ccccc3c2O)(c2ccc3ccccc3c2O)c2ccccc21` stands 17.8 µM (active); under `O=C(Nc1c(C(=O)c2ccc(F)cc2)oc2ccccc12)c1cc(-c2ccccc2)on1`, “inactive”.
For `CCCCn1c(CNC(=O)C23CC4CC(CC(C4)C2)C3)nnc1SCC(=O)Nc1ccc(C)cc1`, the Potency was 35.5 µM (active).
Under `Cc1cccc(N(C(=O)c2nsc(Cl)c2Cl)C(C(=O)NC2CCCC2)c2ccc(O)cc2)c1C` (centres undefined) stands 17.8 µM (active).
The figure for `Cc1cc(-c2nnc(S)n2/N=C/C(Br)=C/c2ccccc2)[nH]n1` is 14.1 µM (active); for `NC(=O)c1nsc(C(=O)N(Cc2cccnc2)C(C(=O)NC2CCCC2)c2ccc(F)cc2)c1N` (centres undefined) it is “inactive”.
Under `Cc1nc(-c2ccccc2)sc1-c1ccnn1C` stands “inactive”; under `COc1ccc(-c2nn(-c3ccccc3)cc2/C=N/N2C(=O)CSC2=S)cc1`, 39.8 µM (active).
As for `COc1cccc2c1C(=O)c1c(O)c3c(c(O)c1C2=O)CC(O)(C(=O)CO)CC3OC1CC(N(C)C)C(O)C(C)O1` (centres undefined), the Potency was 1.19 µM (active).
The entry for `CCOC(=O)CC1c2nc3ccccc3cc2CN1C(=O)OCC` (centres undefined) is “inactive”; for `Cc1ccc2nc(-c3ccccc3)c(Cc3cccc(F)c3)n2c1` it is 31.6 µM (active).
On to `CCCn1c(=N)c(C(=O)NCc2cccnc2)cc2c(=O)n3cccc(C)c3nc21`, for which the Potency entry was “inactive”.
Under `NC(Cc1ccc(C(F)(F)F)cc1)c1csc(NC(=O)Nc2ccccc2Oc2ccccc2)n1` (centres undefined) stands 39.8 µM (active); under `Cc1cc(C(=O)N/N=C/c2cn(C)nc2C)c2ccccc2n1`, “inactive”; under `O=S(=O)(CCSc1nc2ccccc2o1)c1nc2ccccc2s1`, 15.8 µM (active).
`Clc1ccc2oc(-c3ccccc3)cc(=NCCCN3CCOCC3)c2c1`: the Potency result is “inactive”.
The entry for `Cc1cccn2c(=O)c(C=O)c(N3CCCCC3)nc12` is “inactive”; for `Cc1nonc1CC(=O)N1CCCC(C(=O)c2ccc(Cl)cc2)C1` (centres undefined) it is “inactive”; for `C=C1C(=O)c2sccc2C(c2ccc(OC)c(OC)c2)C1COC(C)=O` (centres undefined) it is 5.97 µM (active).
Under `Cc1cc(NC(=O)CCN2CCC(C)CC2)ccc1Br` stands “inactive”; under `COC(=O)N1C(=O)[C@@](c2ccccc2)(C2CCCC2)N1C(=O)OC`, 17.8 µM (active).
Under `COc1cccc(CNC(=O)CCS(=O)(=O)c2ccccc2Cl)c1` stands “inactive”.
`N#Cc1nc(-c2cccc3ccccc23)oc1NCC1CCCO1` (centres undefined): the Potency entry is “inactive”.
The entry for `Cc1c(O)ccc2c(CN3CCN(CCO)CC3)cc(=O)oc12` is “inactive”.
